# High-throughput results (PubChem BioAssay)
# Hits are enriched below; roughly 2.4% of the tested compounds scored in any of these assays.
# Pol kappa inh-1: DNA polymerase kappa (human) inhibition. Q9UBT6. 400,000 tested, 0.53% active. Potency, µM (doses to about 107 µM), for the others: at the highest dose activity, negative = inhibition, hits mostly inhibitors. purified Pol kappa, fluorescent DNA synthesis assay, 10 min; also: % is scaled to controls: 0 for no effect and ±100 for the full control effect
# Target sequence (Q9UBT6 whole entry, looked up): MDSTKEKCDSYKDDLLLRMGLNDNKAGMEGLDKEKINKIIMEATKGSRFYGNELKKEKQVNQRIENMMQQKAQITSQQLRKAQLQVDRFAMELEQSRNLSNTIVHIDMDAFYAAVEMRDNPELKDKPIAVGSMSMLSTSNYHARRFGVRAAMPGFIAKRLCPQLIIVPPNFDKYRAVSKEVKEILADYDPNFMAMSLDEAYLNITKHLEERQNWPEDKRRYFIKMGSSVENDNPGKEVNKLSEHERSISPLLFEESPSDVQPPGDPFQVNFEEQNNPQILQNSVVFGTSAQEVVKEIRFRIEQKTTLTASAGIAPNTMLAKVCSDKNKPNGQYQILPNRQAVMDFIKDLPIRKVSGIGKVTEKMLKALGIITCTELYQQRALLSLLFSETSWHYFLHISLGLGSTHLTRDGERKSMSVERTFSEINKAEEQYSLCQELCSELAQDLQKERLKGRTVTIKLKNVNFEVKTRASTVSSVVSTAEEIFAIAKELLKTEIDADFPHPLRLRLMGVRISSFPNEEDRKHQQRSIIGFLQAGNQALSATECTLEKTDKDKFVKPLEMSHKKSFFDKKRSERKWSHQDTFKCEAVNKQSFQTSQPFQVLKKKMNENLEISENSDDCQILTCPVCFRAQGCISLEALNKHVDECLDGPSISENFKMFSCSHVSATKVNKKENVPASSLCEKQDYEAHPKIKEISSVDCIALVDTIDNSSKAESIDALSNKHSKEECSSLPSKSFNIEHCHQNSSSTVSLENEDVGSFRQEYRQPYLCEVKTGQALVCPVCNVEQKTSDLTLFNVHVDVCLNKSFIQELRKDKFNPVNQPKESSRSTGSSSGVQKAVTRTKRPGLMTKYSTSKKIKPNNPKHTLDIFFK
#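 Readout: fluorescence, taken kinetically at 0 and 10 min. Conditions: 10 nM Pol kappa, 15 min RT compound preincubation, 50 nM substrate final. Controls: enzyme-free buffer wells.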
# L3MBTL1 block: L3MBTL1 (human) inhibition; Q9Y468; AlphaScreen L3MBTL1–H3K9me1 peptide binding; Potency, µM (highest dose often 57.1 µM), for inactives: top-dose activity, negative = inhibition, most hits filed as inhibitors; 230,000 tested, 0.66% active; also: % is scaled to controls: 0 for no effect and ±100 for the full control effect; nearly all actives have a fitted effect of over 60% in size
#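 L3MBTL1 (50 nM) pre-complexed 30 min with biotinylated H3(1-15)K9me1 peptide (75 nM), then compounds added for 30 min at room temperature; AlphaScreen streptavidin donor/nickel chelate acceptor beads (10 ug/mL final) read after 30 min dark incubation.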
# Pol eta inh-1: inhibitors of human DNA polymerase eta; Q9Y253; recombinant Pol eta, fluorescent DNA replication assay; Potency, µM (series often up to 114 µM), without a hit: at the highest dose activity change, negative = inhibition, most hits filed as inhibitors; 390,000 tested, 1.2% active; also: % is scaled to controls: 0 for no effect and ±100 for the full control effect
#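 Pol eta (10 nM) was preincubated with compounds for 15 min at room temperature, after which fluorescent replication substrate (50 nM final) was added to start the reaction. Fluorescence was read kinetically at 0 and 10 min.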
# POLB inh: blocks human DNA polymerase beta activity; P06746; Pol beta primer extension/strand displacement, fluorescence kinetic; Potency, µM (top dose mostly 114 µM), without a hit: top-dose activity change, negative = inhibition, actives largely listed as inhibitors; 340,000 tested, 1.3% active; also: % is scaled to controls: 0 for no effect and ±100 for the full control effect
#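 Preincubation: enzyme (10 nM) with compound, 15 min, RT. Reaction: substrate added to 50 nM final. Reads: 0 and 10 min. Analysis: normalized, Hill fit.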
# Pol iota inh: DNA polymerase iota (human) inhibition | Potency, µM (highest dose often 115 µM), without a hit: top-dose activity, negative = inhibition, most hits filed as inhibitors | Pol iota fluorescent replication assay, 10 min | 390,000 tested, 1% active
#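 Pol iota at 10 nM preincubated 15 min with compounds at room temperature; reaction started with fluorescent substrate, 50 nM final. Fluorescence read kinetically at 0 and 10 min; buffer-only wells as negative control.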
# TbPGK inh: blocks T. brucei phosphoglycerate kinase | shares compounds with Pol kappa inh-1 | TbPGK coupled GAPDH assay, Kinase-Glo luminescence | Potency, µM (series often up to 57.5 µM), inactives show at the top dose activity change, negative = inhibition, usual class: inhibitors | 500 tested, 79% active; also: % is scaled to controls: 0 for no effect and ±100 for the full control effect; nearly all actives have a fitted effect of over 65% in size
# POLI cherry-pick: Human Pol iota inhibitor confirmatory assay; 1,500 tested, 77% active; Potency, µM, actives largely listed as inhibitors; shares compounds with Pol kappa inh-1; AID 720496; Pol iota primer extension, TAMRA/BHQ fluorescence
# Pol kappa inh-2: Pol kappa (human) inhibition, cherry-pick confirmation | shares compounds with Pol eta inh-1 | purified Pol-kappa, fluorescent strand-displacement substrate | Potency, µM, hits mostly inhibitors | 920 tested, 76% active
# Pol eta inh-2: confirmation of human DNA polymerase eta inhibitors; shares compounds with Pol eta inh-1; Pol eta primer extension, TAMRA/BHQ fluorescence, 10 min; Potency, µM, most hits filed as inhibitors; 2,600 tested, 64% active; AID 720502
# The depositor's hits bear a star; ? = inconclusive; . = no result given; [ ] = dose if it differs, or a comment. Calls follow the shape of the dose curve; as a rule, active = well fitted curve in the direction sought with a large enough effect; inconclusive = small, poorly fitted or top-dose-only effect, or another doubt; inactive = no such curve, though single readings can be large; an effect the other way counts as inactive or inconclusive. Potency is read from the fitted curve at half-maximal effect.
SMILES,Pol kappa inh-1,L3MBTL1 block,Pol eta inh-1,POLB inh,Pol iota inh,POLI cherry-pick,Pol eta inh-2,others
CSC1SCC2C(=O)N(C)C(C(C)C)C(=O)OCC(NC(=O)c3cnc4ccccc4n3)C(=O)NC(C)C(=O)N(C)C1C(=O)N(C)C(C(C)C)C(=O)OCC(NC(=O)c1cnc3ccccc3n1)C(=O)NC(C)C(=O)N2C (configuration not stated),-100.4%,.,-98.7%,.,0.316µM*,1.5*,1.51*,Pol kappa inh-2=0.752*
O=C(CCc1ccco1)CCc1ccco1,?,.,?,.,25.1µM*,?,75.7*,Pol kappa inh-2=33.6*
O=C(COc1ccc(/C=N/NC(=O)c2ccccc2O)cc1)Nc1ccc([N+](=O)[O-])cc1,9.0%,1.0%,?,-10.8%,?,33.6*,60.1*,
COc1ccc(-n2nc(C(=O)NCC(=O)Nc3ccccn3)c3ccccc3c2=O)cc1Cl,-14.0%,1.7%,10µM*,?,0.8%,15*,?,
Cc1ccc(NC(=O)Cn2nnc(C(=O)NCCc3ccccc3)c2N)c(C)c1,-10.7%,.,?,-2.6%,?,.,.,
O=C(COC(=O)c1ccc(Br)o1)Nc1ncc([N+](=O)[O-])s1,79.4µM*,?,3.16µM*,.,22.4µM*,?,19*,Pol kappa inh-2=10.6*
O=C1NC(=S)SC1=Cc1ccccc1Cl,-12.1%,.,-1.7%,.,?,.,.,
Cc1cc(NCc2ccccc2Cl)n2cnnc2n1,-10.0%,.,-11.2%,-15.5%,18.3%,.,.,
CCOc1ccc(C(=O)c2cn(CC(=O)Nc3ccc4c(c3)OCO4)c3ccc(OC)cc3c2=O)cc1,-4.1%,.,?,?,29.4%,.,.,
O=C(O)c1c2c(nc3ccc(S(=O)(=O)N4CCC(C(=O)NCc5ccccc5)CC4)cc13)CCCC2,.,.,-12.3%,.,.,.,.,
C=CC(=O)N1C/C(=C/c2ccc(F)cc2)C(=O)/C(=C\c2ccc(F)cc2)C1,79.4µM*,.,10µM*,.,11.2µM*,59.7*,75.7*,TbPGK inh=5.8µM*
COc1cc(OC)c(OC)cc1/C=C1\Oc2cc(OCC(=O)N3Cc4ccccc4C[C@H]3C(=O)O)ccc2C1=O,79.4µM*,.,22.4µM*,?,?,26.7*,21.3*,
O=C(O)c1cccc(N2C(=O)c3cc([N+](=O)[O-])cc4cc([N+](=O)[O-])cc(c34)C2=O)c1,22.4µM*,31.6µM*,3.98µM*,6.31µM*,2.24µM*,42.3*,23.9*,TbPGK inh=10.3µM*;Pol kappa inh-2=15*
CCN(CC)C(=O)c1sc2c(c1C)c(=O)n(CCc1ccccc1)c(=O)n2Cc1cc(C)ccc1C,-2.6%[60.1 µM],.,-1.5%,5.5%,?,.,.,
CCn1cc(C(=O)O)c(=O)c2cc(F)c(N/N=C/c3ccccc3)cc21,-25.7%,-4.0%,2.51µM*,?,?,84.4*,2.69*,
CC(C)(O)c1ccccc1CC[C@@H](SCC1(CC(=O)O)CC1)c1cccc(/C=C/c2ccc3ccc(Cl)cc3n2)c1,-34.7%,.,?,.,44.7µM*,?,.,Pol kappa inh-2=84.4*
COc1ccccc1CNC(=O)c1cnc2c(-c3ccccc3)c(C)nn2c1C,0.0%,.,-9.8%,3.2%,8.6%,.,.,
NS(=O)(=O)c1ccc(NC(=O)c2nc(S(=O)(=O)Cc3ccccc3F)ncc2Cl)cc1,-1.2%,.,.,.,75.6%,.,.,
N#C/C(=C\c1ccc(-c2ccc(C(=O)O)cc2)o1)C(=O)Nc1ccccc1C(=O)O,31.6µM*,.,11.2µM*,?,?,67*,30.1*,Pol kappa inh-2=5.32*
NC(=S)NN=Cc1ccc(-c2ccc(S(=O)(=O)Nc3ncccn3)cc2)o1,20µM*,28.2µM*,3.16µM*,.,?,?,9.53*,Pol kappa inh-2=?
N=C1/C(=C\c2ccc(-c3ccc(C(=O)O)cc3)o2)C(=O)N=C2SC=C(c3ccccc3)N12,50.1µM*,.,3.55µM*,?,?,37.7*,26.9*,
C/C(=C\C=C(C#N)C#N)c1cc(C#N)c(N)o1,?,-20.6%,?,8.91µM*,?,?,42.6*,
COc1ccc(N(C(=O)c2ccc(C)cc2)S(=O)(=O)c2ccc(Cl)cc2)cc1,1.5%,.,-18.4%,?,15.8%,.,.,
O=C(Oc1ccc(F)c(F)c1)c1ccc2c(=O)n3c(nc2c1)CCC3,-5.9%,1.3%,-18.6%,.,44.1%,.,.,
Cc1ccc(C2=NC(=O)/C(=C/c3cc(O)c(O)c(Br)c3)S2)cc1,1.78µM*,.,0.794µM*,1.58µM*,1.26µM*,16.8*,3.79*,Pol kappa inh-2=5.32*
SMILES,Pol kappa inh-1,L3MBTL1 block,Pol eta inh-1,POLB inh,Pol iota inh,POLI cherry-pick,Pol eta inh-2,others
O=c1oc2ccccc2c2oc3cc(O)c(O)cc3c12,5.01µM*,?,4.47µM*,-110.5%,3.16µM*,21.2*,21.3*,Pol kappa inh-2=67*
Cc1ccc(-c2nc(N3CCN(c4ccccc4Cl)CC3)c3ccccc3n2)cc1,5.5%,.,-20.5%,4.3%,32.6%,.,.,
O=C(Nc1cc(Cl)cc(Cl)c1)c1cc(S(=O)(=O)NC2CCCC2)ccc1F,-2.4%[60.1 µM],.,-21.4%,?,?,.,.,
N#Cc1c(NC(=O)/C=C/C(=O)O)sc2c1CCN(Cc1ccccc1)C2,6.8%,.,28.2µM*,31.6µM*,-27.2%,47.4*,47.8*,Pol kappa inh-2=23.8*
COCCN1C(=O)c2oc3ccccc3c(=O)c2C1c1ccc(OC)c(OC)c1 (configuration not stated),79.4µM*,2.7%,22.4µM*,-1.5%,?,84.4*,?,
O=C(CSc1nccc(=O)[nH]1)N1N=C2/C(=C/c3ccco3)CCCC2C1c1ccco1 (configuration not stated),?,-85.5%,25.1µM*,28.2µM*,44.7µM*,37.7*,30.1*,
NCC(=O)N[C@@H](CCCN=C(N)N)C(=O)NCC(=O)N[C@@H](CCC(=O)O)C(=O)N[C@@H](CO)C(=O)O,13.9%[60.1 µM],.,.,.,.,.,.,
O=C(O)C(C(=O)/C=C/c1ccco1)=C1SCCS1,44.7µM*,?,8.91µM*,25.1µM*,3.98µM*,53.2*,47.8*,
Nc1ncc(N=Nc2cc(C(=O)O)ccc2Cl)s1,79.4µM*,.,12.6µM*,?,7.94µM*,59.7*,21.3*,
